An excerpt weighted towards active compounds, which were near 3.2% of everything screened.
DNA Pol III inh: blocks replication by bacterial DNA polymerase III holoenzyme; Potency, µM (doses to about 57.1 µM); AID 603; reconstituted DNA polymerase III holoenzyme replication, biochemical; actives 0.25% (n = 71,000)
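Reconstituted *E. coli* holoenzyme (0.35 nM Pol III, 1 nM beta, 154 nM SSB, 2 nM primase) was preincubated with compound for 15 min at RT. Synthesis on 1.4 nM ssM13Gori ran 35 min, then was stopped with PicoGreen/EDTA and read as dsDNA fluorescence.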
BRCT inh green: blocks human BRCA1 BRCT binding to phosphopeptide, green readout; actives 0.05% (n = 75,000); P38398; Potency, µM (titrated, usually from 76.9 µM), actives largely listed as inhibitors; AID 875; BRCA1 BRCT-phosphopeptide binding, green fluorescence polarization
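Compounds were incubated for 12 min at room temperature with a complex of 100 nM fluorescein-tagged pBACH1 decapeptide and 250 nM His-tagged BRCT protein. Buffer was phosphate pH 7.3 with EDTA, DTT and Tween 20. Disruption of binding lowers the polarization signal.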
BRCT PPI red: disrupts BRCA1 BRCT binding to phosphoprotein, red fluorophore readout; actives 0.03% (n = 75,000); AID 892; BRCT-phosphopeptide binding, red fluorescence polarization; P38398; Potency, µM (series often up to 76.9 µM), most hits filed as inhibitors
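Fluorescence polarization: 100 nM His-tagged BRCA1 BRCT with 100 nM TAMRA-labelled phospho-BACH1 decapeptide, phosphate buffer pH 7.3 with 150 mM NaCl, DTT, 0.01% Tween 20; 12 min RT. Binding inhibition seen as FP decrease.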
YjeE inh: YjeE (TsaE) inhibition, E. coli; P0AF67; Potency, µM; AID 605; purified YjeE enzyme, qHTS inhibition assay; actives 0.05% (n = 71,000)
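Purified YjeE (10 uM) with BODIPY Texas Red-labeled ADP probe (2 uM); compounds pin-transferred, 15 min at room temperature. Binding inhibition read as decreased fluorescence polarization; ADP titration as control.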
HEK293 cAMP ctrl: raises cAMP in parental HEK293 cells, TSHR agonist counter-screen. actives 2.5% (n = 73,000). parental HEK293 CNG cAMP sensor, membrane potential fluorescence. AID 938. Potency, µM (titrated, usually from 57.1 µM), most hits filed as activators; further: nearly all actives have a fitted effect of over 55% in size
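Parental HEK 293 cells stably expressing a modified CNG channel (no TSHR) report cAMP rise as membrane depolarization. Membrane potential dye with 100 uM RO 20-1724 was loaded for 60 min at room temperature, then compound added for 30 min; fluorescence read at 590 nm.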
TSHR ag: activates the human thyroid stimulating hormone receptor | HEK293-CNG-TSHR cells (CNG channel as cAMP sensor), membrane potential dye, cAMP | Potency, µM (series often up to 57.1 µM), most hits filed as activators | actives 0.48% (n = 73,000) | AID 926; active means well fitted activation curve with a large enough effect in the main read-out, with a control signal flat, not every such curve was filed as active; inconclusive means small, poorly fitted or top-dose-only effect, or a change in a side signal; inactive means no such curve, though single readings can be large or run the other way; reference of the percent scale not stated here;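 further: the control signal comes from parental cells without the receptor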
Target sequence (P16473 whole entry, looked up): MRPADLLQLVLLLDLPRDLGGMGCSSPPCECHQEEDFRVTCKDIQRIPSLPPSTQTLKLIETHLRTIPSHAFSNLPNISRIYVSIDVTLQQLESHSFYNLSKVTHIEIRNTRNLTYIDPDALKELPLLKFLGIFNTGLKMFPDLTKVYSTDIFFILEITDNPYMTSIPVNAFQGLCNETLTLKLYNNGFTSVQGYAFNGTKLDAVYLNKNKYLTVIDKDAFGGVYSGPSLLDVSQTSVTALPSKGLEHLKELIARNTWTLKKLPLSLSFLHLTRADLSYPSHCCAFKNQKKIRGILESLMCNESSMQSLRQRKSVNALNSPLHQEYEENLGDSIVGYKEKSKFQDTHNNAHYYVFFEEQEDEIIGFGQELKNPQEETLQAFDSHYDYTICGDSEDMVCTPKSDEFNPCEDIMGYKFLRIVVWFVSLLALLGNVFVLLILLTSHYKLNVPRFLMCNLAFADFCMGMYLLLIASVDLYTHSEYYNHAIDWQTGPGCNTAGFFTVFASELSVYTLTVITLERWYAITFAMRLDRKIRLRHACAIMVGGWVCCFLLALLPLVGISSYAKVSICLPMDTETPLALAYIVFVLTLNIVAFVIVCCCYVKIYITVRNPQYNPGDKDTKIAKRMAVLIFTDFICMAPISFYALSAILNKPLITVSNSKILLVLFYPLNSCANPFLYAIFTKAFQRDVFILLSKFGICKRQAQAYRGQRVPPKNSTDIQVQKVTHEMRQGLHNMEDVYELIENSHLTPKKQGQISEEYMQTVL
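HEK 293 cells stably expressing TSHR and a modified CNG channel, with CNG-only parental cells as counterscreen, were preloaded 60 min at room temperature with membrane potential dye containing 100 uM RO 20-1724. Compound exposure was 30 min, and depolarization was read as fluorescence at 590 nm.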
Numbers stand for hits; 0 = inactive; ? = inconclusive; - = not tested or not shown; ! = a repeat was not active; [ ] = another dose, or the depositor's remark. Unless noted, the call rests on the fitted dose curve; in most records, active means well fitted curve in the direction sought with a large enough effect; inconclusive means small, poorly fitted or top-dose-only effect, or another doubt; inactive means no such curve, though single readings can be large; an effect the other way counts as inactive or inconclusive.

SMILES	DNA Pol III inh	BRCT inh green	BRCT PPI red	YjeE inh	HEK293 cAMP ctrl	TSHR ag
O=C(O)c1ccc(Cl)c(Cl)c1	0	0	0	0	?	?
CSc1nc(C)c(Cl)c(C)c1C#N	0	0	0	0	?	?
COC(=O)[C@H](NC(=O)c1cc(-c2ccccc2)nc2ccccc12)c1ccccc1	0	0	0	0	13µM	?
CCc1nc(N2CCCCC2C)c2oc3ccccc3c2n1 (configuration not stated)	0	0	0	0	20µM	?
CC1CCc2nc(N)c(C#N)c(-c3cccn3C)c2C1 (configuration not stated)	0	0	0	0	0	0
CCC1(C)Cc2ccccc2/C(=C/C(=O)N2CCCCC2)N1 (configuration not stated)	0	0	0	0	16µM	?
CNc1nc(-c2cccc(NS(C)(=O)=O)c2)nc2ccccc12	0	0	0	0	0	0
CCOC(=O)c1c(C)noc1CP(=O)(c1ccccc1)c1ccccc1	0	0	0	0	13µM	?
Cc1ccc(-c2noc(COc3ccccc3C)n2)cc1	0	0	0	0	25µM	?
O=C(CN(C(=O)c1cc2c(s1)CCC2)C1CCCC1)NCc1cccs1	0	0	0	0	31.6µM	?
COc1cc2c(cc1OC)C(C(=O)Nc1ccc3c(c1)OCCO3)C1c3ccccc3CCN1C2=O (configuration not stated)	0	0	0	0	?	?
CCOC(=O)c1ccccc1NC(=O)CSc1nnc(Cc2cccn2C)n1-c1ccc(C)cc1	0	0	0	0	32µM	?
O=C(Nc1ccc2c(c1)OCO2)C1CC(c2ccccc2Cl)=NO1 (configuration not stated)	0	0	0	0	0	0
COc1cccc(C(=O)Nc2c(C(N)=O)oc3ccccc23)c1	0	0	0	0	?	?
Cc1cc(=O)oc(C)c1C(=O)NCC1COc2ccccc2O1 (configuration not stated)	0	0	0	0	0	0
COC(=O)c1ccccc1NC(=O)c1ccccc1OC	0	0	0	0	15.8µM	?
Nc1nonc1-c1noc(N2CCCCC2)n1	0	0	0	0	10µM	?
CCOC(=O)C1CCCN(CC(=O)NC2=Nc3ccccc3N=C(C)C2c2ccccc2)C1 (configuration not stated)	0	0	0	0	0	25µM
COc1ccccc1CNc1cc(-c2cccnc2)ncn1	0	0	0	0	?	?
COc1cccc(N(C(=O)c2cccs2)c2nc3ccccc3s2)c1	0	0	0	0	13µM	?
CC(=O)N1CCCc2cc(S(=O)(=O)CCC(=O)N3CCN(c4cccc(C)c4)C(C)C3)ccc21 (configuration not stated)	16µM	0	0	0	0	0
Cc1ccccc1S(=O)(=O)Cc1ccc(C(=O)N2CCN(C3CCCCC3)CC2)o1	0	0	0	0	0	0
CCOC(=O)c1ccccc1NC(=O)CSc1nnnn1C1CCCCC1	0	0	0	0	32µM	?
CC1CCCCN1c1nc(-c2ccncc2)nc2ccccc12 (configuration not stated)	0	0	0	0	25.1µM	?
Cc1cc(C)n(-c2nc(SCC(=O)NCC3CCCO3)c3c4c(sc3n2)CCCC4)n1 (configuration not stated)	0	0	0	0	25µM	?
SMILES	DNA Pol III inh	BRCT inh green	BRCT PPI red	YjeE inh	HEK293 cAMP ctrl	TSHR ag
CCOc1ccccc1NC(=O)c1ccccc1-c1nc(-c2ccccc2OC)no1	0	0	0	0	20µM	?
COCCOC(=O)C1=C(C)NC(=O)NC1c1cn(-c2ccccc2)nc1-c1cccs1 (configuration not stated)	0	0	0	0	0	0
O=C(CSc1ncnc2c1nnn2-c1ccc(F)cc1)NCc1ccco1	-	0	0	-	0	0
CCCCC(CC)CNC(=O)c1ccc2c(c1)OCO2 (configuration not stated)	0[11.4 µM]	0	0	0	4µM	?
CCOC(=O)N1CCC(NC(=O)Cn2ncc3ccccc32)CC1	0	0	0	0	0	0
CC(c1ccco1)N(C(=O)COc1ccc(Cl)cc1)c1ccccn1 (configuration not stated)	0	0	0	0	0	0
COc1ccc(C2=Nn3c(nnc3-c3ccccc3OC)SC2)cc1OC	0	0	0	0	0	10µM
O=C(c1ccncc1)N1CCC[C@@]2(CCN(C(c3ccccc3)c3ccccc3)C2)C1	0	0	0	0	4µM	?
CC1CCc2c(nc3ncnn3c2N2CCN(c3ccccc3F)CC2)C1 (configuration not stated)	0	0	0	0	?	?
COC(=O)[C@@]1(Cc2ccc(OC)cc2)[C@H]2c3cc(C(=O)N(C)C)n(Cc4ccc(S(C)(=O)=O)cc4)c3C[C@H]2CN1C(=O)c1ccccc1	0	0	0	0	?	?
Cc1ccnc(SCC(=O)Nc2sc3c(c2C#N)CCCC3)n1	0	0	0	0	20µM	?
Cc1noc(C)c1COC(=O)c1ccccc1NC(=O)Cc1ccccc1	0	0	0	0	?	?
CCCCn1c(NCCO)nc2ccccc21	0	0	0	0	0	0
COCCNc1cc(-c2ccccc2C(F)(F)F)ncn1	0	0	0	0	0.32µM	?
Cc1cc(Cl)ccc1OCC(=O)NCCC(=O)O	0	0	0	0	0	0
Cc1noc(C)c1COC(=O)c1ccccc1Oc1ccccc1	0	0	0	0	32µM	?
O=C1c2ccccc2C(Cc2ccncc2)(Cc2ccncc2)c2ccccc21	0	0	0	0	3.2µM	?
O=c1c(-c2cc(O)c(O)c(O)c2)coc2cc(O)c(O)c(O)c12	-	0[3.08 µM]	0	-	-	-
CCOC(=O)c1cc2c(ccn2C)n1CC(=O)N1CCN(c2ccccc2OC)CC1	0	0	0	0	0	0
CC1CCN(c2nc(-c3ccncc3)nc3ccccc23)CC1	0	0	0	0	?	?
CCOc1ncccc1C(=O)OCc1ccc(C(=O)OC)o1	0	0	0	0	0	0
Cc1nc2ncnn2c(N2CCN(C(c3ccccc3)c3ccccc3)CC2)c1C	0	0	0	?	31.6µM	?
CCNC(=O)C1CC(=O)N(Cc2ccc3c(c2)OCO3)C(=Nc2ccc(OCC)cc2)S1 (configuration not stated)	0	0	0	0	0	31.6µM
COCCN(CCOC)c1nc(C)nc2c1nc(-c1ccccc1)n2CCCN(C)C	0	0	0	0	?	?
CCCCCCCCCCCC1=C(O)C(=O)C=C(O)C1=O	6.31µM!	0	0	0	0	0
Cn1c(=O)c2c(nc(Sc3n[nH]c(N)n3)n2Cc2ccccc2Cl)n(C)c1=O	0	0	0	0	0	0

Screening data from PubChem.
